Measured values reported in PubChem BioAssay (NCATS).
Results filed as inconclusive are left out. Entries that show only a call come without a potency. The source made the active and inactive calls. Calls follow the shape of the dose curve; as a rule, active = well fitted curve in the direction sought with a large enough effect; inconclusive = small, poorly fitted or top-dose-only effect, or another doubt; inactive = no such curve, though single readings can be large; an effect the other way counts as inactive or inconclusive.

Assay: Identifying Small Molecule Inhibitors of Pancreatic Cancer Stem Cells (SN12C, Adherent) (AID 1259358);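 also: cell survival measured after 48 h of compound exposure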
Settings: viability/growth inhibition; series mostly up to 46.1 µM
How it was run: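 After a 4 h attachment period, compounds were pinned into wells and cultures held 48 h under standard incubator conditions. Viability was then measured as CellTiter-Glo luminescence following 10 min at room temperature.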
Potency is read from the fitted curve at half-maximal effect.

Which Potency does the source give for `O=C(Nc1nc2ccccc2n1CCN1CCOCC1)c1cccc([N+](=O)[O-])c1` here?
The Potency was “inactive”.

With `CN(C)C(=O)c1ccc(S(=O)(=O)c2ccc(NC(=O)[C@@](C)(O)C(F)(F)F)c(Cl)c2)cc1` as the compound, how does the Potency read?
The Potency was “inactive”.

Which Potency does the source give for `Cc1ccc(NC(=O)c2cccc(C(C)(C)C#N)c2)cc1Nc1ccc2ncn(C)c(=O)c2c1` here?
The Potency was 7.43 µM (active).

With `Cn1cnc2c(F)c(Nc3ccc(Br)cc3Cl)c(C(=O)NOCCO)cc21` as the compound, how does the Potency read?
The Potency was 1.18 µM (active).

For `OCCn1cc(-c2cnc3nnn(Cc4ccc5ncccc5c4)c3n2)cn1`, which Potency is on record?
The Potency was “inactive”.

For `NC(=O)c1ccc(-c2nc(-c3ccc4c(c3)OCCO4)c(-c3ccccn3)[nH]2)cc1`, which Potency is on record?
Its Potency is “inactive”.

For `Nc1nc2ccc(OC(F)(F)F)cc2s1`, which Potency is on record?
The Potency was “inactive”.

For `CCCS(=O)(=O)Nc1ccc(F)c(C(=O)c2c[nH]c3ncc(-c4ccc(Cl)cc4)cc23)c1F`, which Potency is on record?
Its Potency is “inactive”.

Assay: Identifying Small Molecule Inhibitors of Pancreatic Cancer Stem Cells (SN12C, Spheroid) (AID 1259360)
Settings: Potency: SN12C spheroid viability; series mostly up to 46.1 µM
How it was run: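 Luminescent ATP readout (CellTiter-Glo) quantifies surviving cells after a 48 h drug incubation. Normalization uses DMSO wells as no inhibition and media-only wells as full inhibition; bortezomib served as positive control.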

For `Cc1cc(-c2nnc3n2CCCCC3)c(C)n1-c1ccc(F)cc1`, which Potency is on record?
Its Potency is “inactive”.

With `C[C@@H]1CN(Cc2ccc(F)cc2)[C@@H](C)CN1C(=O)c1cc2c(C(=O)C(=O)N(C)C)cn(C)c2cc1Cl` as the compound, how does the Potency read?
The Potency was 16.6 µM (active).

With `O=C(c1cc(Cc2n[nH]c(=O)c3ccccc23)ccc1F)N1CCN(C(=O)C2CC2)CC1` as the compound, how does the Potency read?
Its Potency is 18.7 µM (active).

Which Potency does the source give for `CCc1cncnc1N1CCN(Cc2nc3ccc(C(F)(F)F)cc3[nH]2)CC1` here?
Its Potency is 14.8 µM (active).

With `C/C(=C\C(=O)Nc1ccccc1C(=O)O)c1ccc2ccccc2c1` as the compound, how does the Potency read?
The Potency was “inactive”.

For `COc1ccc(CCN2CCN(CCCc3ccccc3)CC2)cc1OC`, which Potency is on record?
The Potency was 13.2 µM (active).

Which Potency does the source give for `COc1cc(Nc2ncc3c(n2)-c2ccc(Cl)cc2C(c2c(F)cccc2OC)=NC3)ccc1C(=O)O` here?
Its Potency is “inactive”.

For `CNC(=O)c1ccc(C)c(-n2c(C)cc(OCc3ccc(F)cc3F)c(Br)c2=O)c1`, which Potency is on record?
The Potency was 4.69 µM (active).

Which Potency does the source give for `COc1ccc(CC2=NN3C([C@@H](CCc4ccccc4)[C@@H](C)O)=NC(C)C3C(=O)N2)cc1OC` (some centres undefined) here?
The Potency was “inactive”.

With `COc1ccc(C2=N[C@H](c3ccc(Cl)cc3)[C@H](c3ccc(Cl)cc3)N2C(=O)N2CCNC(=O)C2)c(OC(C)C)c1` as the compound, how does the Potency read?
The Potency was “inactive”.

For `CC(C)(N)C(=O)N[C@H](COCc1ccccc1)C(=O)N1CCC2(CC1)CN(S(C)(=O)=O)c1ccccc12`, which Potency is on record?
The Potency was “inactive”.

With `CCOC(=O)N[C@@H]1CC[C@@H]2[C@@H](C1)C[C@H]1C(=O)O[C@H](C)[C@H]1[C@@H]2C=Cc1ccc(-c2cccc(F)c2)cn1` as the compound, how does the Potency read?
Its Potency is 14.8 µM (active).

Which Potency does the source give for `CCC(C)(C)C(=O)O[C@H]1C[C@@H](C)C=C2C=C[C@H](C)[C@H](CC[C@@H]3C[C@@H](O)CC(=O)O3)[C@H]21` here?
The Potency was “inactive”.

For `OCCC#Cc1nc(-c2ccc(F)cc2)c(-c2ccncc2)n1CCCc1ccccc1`, which Potency is on record?
Its Potency is 20.9 µM (active).

With `N#CC[C@H](C1CCCC1)n1cc(-c2ncnc3[nH]ccc23)cn1` as the compound, how does the Potency read?
The Potency was “inactive”.

With `Cc1ccnc(NS(=O)(=O)c2ccc(NC(=O)Nc3ccc(S(=O)(=O)Nc4nccc(C)n4)cc3)cc2)n1` as the compound, how does the Potency read?
The Potency was 18.7 µM (active).
